From the supplement of paper PMC8728848
Many of the other results were omitted from the sample, so the strongest signals are more common in it than they were.

Legend:
Assay in all cases: glycan array binding signal (z-score within array); higher = stronger binding
Details in all cases: glycan notation: IUPAC condensed, linker removed
Fuc(a1-2)Gal(b1-3)GlcNAc = target: Fuc(a1-2)Gal(b1-3)GlcNAc
Procedure, shortened: (§1)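 The binding signal is a Z-score computed within each array. Data were drawn from 3228 arrays in the Consortium for Functional Glycomics database, restricted to those with a known protein sequence. Scores were averaged over arrays of the same protein sequence at different concentrations or buffers, and over linkers, and negative values can be taken as non-binding.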

[1] = target: Fuc(a1-2)Gal(b1-3)GlcNAc(b1-2)Man(a1-3)[Fuc(a1-2)Gal(b1-3)GlcNAc(b1-2)Man(a1-6)]Man(b1-4)GlcNAc(b1-4)GlcNAc
Procedure, shortened: as §1

[2] = target: Fuc(a1-2)Gal(b1-3)GlcNAc(b1-3)Gal(b1-4)Glc
Procedure, shortened: as §1

[3] = target: Fuc(a1-2)Gal(b1-3)GlcNAc(b1-3)[Gal(b1-4)GlcNAc(b1-6)]Gal(b1-4)Glc
Procedure, shortened: as §1

[4] = target: Fuc(a1-2)Gal(b1-3)GlcNAc(b1-3)[Neu5Ac(a2-6)Gal(b1-4)GlcNAc(b1-6)]Gal(b1-4)Glc
Procedure, shortened: as §1

[5] = target: Fuc(a1-2)Gal(b1-4)GlcNAc(b1-2)[Fuc(a1-2)Gal(b1-4)GlcNAc(b1-4)]Man(a1-3)[Fuc(a1-2)Gal(b1-4)GlcNAc(b1-2)Man(a1-6)]Man(b1-4)GlcNAc(b1-4)GlcNAc
Procedure, shortened: as §1

[6] = target: Fuc(a1-2)Gal(b1-4)GlcNAc(b1-3)Gal(b1-4)GlcNAc(b1-3)Gal(b1-4)GlcNAc
Procedure, shortened: as §1

[7] = target: Fuc(a1-2)[Gal(a1-3)]Gal(b1-3)GlcNAc
Procedure, shortened: as §1

[8] = target: Fuc(a1-2)[Gal(a1-3)]Gal(b1-3)GlcNAc(b1-6)GalNAc
Procedure, shortened: as §1

[9] = target: Fuc(a1-2)[GalNAc(a1-3)]Gal(b1-3)GlcNAc(b1-6)GalNAc
Procedure, shortened: as §1

[10] = target: Fuc(a1-2)[GalNAc(a1-3)]Gal(b1-4)[Fuc(a1-3)]GlcNAc(b1-3)GalNAc
Procedure, shortened: as §1

Gal(a1-4)Gal(b1-4)GlcNAc = target: Gal(a1-4)Gal(b1-4)GlcNAc
Procedure, shortened: as §1

[11] = target: Gal(b1-3)GlcNAc(a1-3)Gal(b1-4)GlcNAc
Procedure, shortened: as §1

[12] = target: Gal(b1-3)GlcNAc(b1-3)Gal(b1-4)GlcNAc(b1-3)Gal(b1-4)GlcNAc(b1-2)[Gal(b1-3)GlcNAc(b1-3)Gal(b1-4)GlcNAc(b1-3)Gal(b1-4)GlcNAc(b1-6)]Man(a1-6)[Gal(b1-3)GlcNAc(b1-3)Gal(b1-4)GlcNAc(b1-3)Gal(b1-4)GlcNAc(b1-2)Man(a1-3)]Man(b1-4)GlcNAc(b1-4)[Fuc(a1-6)]GlcNAc
Procedure, shortened: as §1

[13] = target: Gal(b1-3)GlcNAc(b1-3)Gal(b1-4)GlcNAc(b1-6)[Gal(b1-3)GlcNAc(b1-3)]Gal(b1-4)Glc
Procedure, shortened: as §1

[14] = target: Gal(b1-3)[Fuc(a1-4)]GlcNAc(b1-3)Gal(b1-4)GlcNAc
Procedure, shortened: as §1

[15] = target: Gal(b1-4)GlcNAc(b1-2)[Gal(b1-4)GlcNAc(b1-4)]Man(a1-3)[GlcNAc(b1-4)][Gal(b1-4)GlcNAc(b1-2)Man(a1-6)]Man(b1-4)GlcNAc(b1-4)GlcNAc
Procedure, shortened: as §1

[16] = target: Gal(b1-4)GlcNAc(b1-2)[Gal(b1-4)GlcNAc(b1-6)]Man(a1-6)[Gal(b1-4)GlcNAc(b1-2)Man(a1-3)]Man(b1-4)GlcNAc(b1-4)[Fuc(a1-6)]GlcNAc
Procedure, shortened: as §1

[17] = target: Gal(b1-4)GlcNAc(b1-3)Gal(b1-4)GlcNAc(b1-3)Gal(b1-4)GlcNAc
Procedure, shortened: as §1

[18] = target: Gal(b1-4)GlcNAc(b1-3)Gal(b1-4)GlcNAc(b1-3)Gal(b1-4)GlcNAc(b1-3)Gal(b1-4)GlcNAc(b1-3)Gal(b1-4)GlcNAc(b1-2)[Gal(b1-4)GlcNAc(b1-3)Gal(b1-4)GlcNAc(b1-3)Gal(b1-4)GlcNAc(b1-3)Gal(b1-4)GlcNAc(b1-3)Gal(b1-4)GlcNAc(b1-6)]Man(a1-6)[Gal(b1-4)GlcNAc(b1-3)Gal(b1-4)GlcNAc(b1-3)Gal(b1-4)GlcNAc(b1-3)Gal(b1-4)GlcNAc(b1-3)Gal(b1-4)GlcNAc(b1-2)Man(a1-3)]Man(b1-4)GlcNAc(b1-4)[Fuc(a1-6)]GlcNAc
Procedure, shortened: as §1

Gal3S(b1-3)GalNAc = target: Gal3S(b1-3)GalNAc
Procedure, shortened: as §1

[19] = target: GalNAc(a1-3)GalNAc(b1-3)Gal(a1-4)Gal(b1-4)Glc
Procedure, shortened: as §1

[20] = target: GlcA3S(b1-3)Gal(b1-4)GlcNAc(b1-3)Gal(b1-4)Glc
Procedure, shortened: as §1

[21] = target: GlcNAc(b1-2)[GlcNAc(b1-4)]Man(a1-3)[GlcNAc(b1-4)][GlcNAc(b1-2)Man(a1-6)]Man(b1-4)GlcNAc(b1-4)GlcNAc
Procedure, shortened: as §1

[22] = target: GlcNAc(b1-3)Gal(b1-4)GlcNAc(b1-3)Gal(b1-4)GlcNAc(b1-3)GalNAc
Procedure, shortened: as §1

[23] = target: GlcNAc(b1-3)[GlcNAc(b1-6)]GalNAc
Procedure, shortened: as §1

Kdn(a2-3)Gal(b1-4)Glc = target: Kdn(a2-3)Gal(b1-4)Glc
Procedure, shortened: as §1

Man(a1-2)Man(a1-3)Man = target: Man(a1-2)Man(a1-3)Man
Procedure, shortened: as §1

[24] = target: Man(a1-3)[Man(a1-6)]Man(a1-6)[Man(a1-3)]Man
Procedure, shortened: as §1

Man(b1-4)GlcNAc = target: Man(b1-4)GlcNAc
Procedure, shortened: as §1

[25] = target: Neu5Ac(a2-3)Gal(b1-3)[Fuc(a1-4)]GlcNAc
Procedure, shortened: as §1

[26] = target: Neu5Ac(a2-3)Gal(b1-4)GlcNAc(b1-2)Man(a1-3)[Neu5Ac(a2-3)Gal(b1-4)GlcNAc(b1-2)Man(a1-6)]Man(b1-4)GlcNAc(b1-4)[Fuc(a1-6)]GlcNAc
Procedure, shortened: as §1

[27] = target: Neu5Ac(a2-3)Gal(b1-4)GlcNAc(b1-2)[Neu5Ac(a2-3)Gal(b1-4)GlcNAc(b1-4)]Man(a1-3)[GlcNAc(b1-4)][Neu5Ac(a2-3)Gal(b1-4)GlcNAc(b1-2)[Neu5Ac(a2-3)Gal(b1-4)GlcNAc(b1-6)]Man(a1-6)]Man(b1-4)GlcNAc(b1-4)GlcNAc
Procedure, shortened: as §1

[28] = target: Neu5Ac(a2-3)Gal(b1-4)GlcNAc(b1-3)Gal(b1-4)GlcNAc(b1-3)Gal(b1-4)GlcNAc
Procedure, shortened: as §1

[29] = target: Neu5Ac(a2-3)Gal(b1-4)GlcNAc(b1-6)[Neu5Ac(a2-3)Gal(b1-3)]GalNAc
Procedure, shortened: as §1

[30] = target: Neu5Ac(a2-3)Gal(b1-4)[Fuc(a1-3)]GlcNAc(b1-3)Gal(b1-4)[Fuc(a1-3)]GlcNAc(b1-3)Gal(b1-4)[Fuc(a1-3)]GlcNAc
Procedure, shortened: as §1

[31] = target: Neu5Ac(a2-6)Gal(b1-4)GlcNAc(b1-3)Gal(b1-3)GlcNAc
Procedure, shortened: as §1

[32] = target: Neu5Ac(a2-6)Gal(b1-4)GlcNAc(b1-3)Gal(b1-4)GlcNAc(b1-3)[Neu5Ac(a2-6)Gal(b1-4)GlcNAc(b1-3)Gal(b1-4)GlcNAc(b1-6)]GalNAc
Procedure, shortened: as §1

Neu5Ac(a2-6)GalNAc = target: Neu5Ac(a2-6)GalNAc
Procedure, shortened: as §1

[33] = target: Neu5Ac(a2-8)Neu5Ac(a2-3)Gal(b1-4)Glc
Procedure, shortened: as §1

[34] = target: Neu5Ac(a2-8)Neu5Ac(a2-8)Neu5Ac(a2-3)[Gal(b1-3)GalNAc(b1-4)]Gal(b1-4)Glc
Procedure, shortened: as §1

B1: FliC (Pseudomonas aeruginosa), P72151 (protein)
chain: MALTVNTNIASLNTQRNLNASSNDLNTSLQRLTTGYRINSAKDDAAGLQISNRLSNQISGLNVATRNANDGISLAQTAEGALQQSTNILQRIRDLALQSANGSNSDADRAALQKEVAAQQAELTRISDTTTFGGRKLLDGSFGTTSFQVGSNAYETIDISLQNASASAIGSYQVGSNGAGTVASVAGTATASGIASGTVNLVGGGQVKNIAIAAGDSAKAIAEKMDGAIPNLSARARTVFTADVSGVTGGSLNFDVTVGSNTVSLAGVTSTQDLADQLNSNSSKLGITASINDKGVLTITSATGENVKFGAQTGTATAGQVAVKVQGSDGKFEAAAKNVVAAGTAATTTIVTGYVQLNSPTAYSVSGTGTQASQVFGNASAAQKSSVASVDISTADGAQNAIAVVDNALAAIDAQRADLGAVQNRFKNTIDNLTNISENATNARSRIKDTDFAAETAALSKNQVLQQAGTAILAQANQLPQAVLSLLR
For B1, the “glycan array binding signal (z-score)” value (Fuc(a1-2)Gal(b1-3)GlcNAc) was -0.166, the “glycan array binding signal (z-score)” value [1] was -0.133 and the “glycan array binding signal (z-score)” value [2] was -0.154. For the same binder, the “glycan array binding signal (z-score)” value [3] was -0.067, the “glycan array binding signal (z-score)” value [4] was 2.82 and the “glycan array binding signal (z-score)” value [5] was -0.117. For the same binder, the “glycan array binding signal (z-score)” value [6] was -0.151, the “glycan array binding signal (z-score)” value [7] was -0.118 and the “glycan array binding signal (z-score)” value [8] was 0.094. For the same binder, the “glycan array binding signal (z-score)” value [9] was 2.71, the “glycan array binding signal (z-score)” value [10] was -0.134 and the “glycan array binding signal (z-score)” value (Gal(a1-4)Gal(b1-4)GlcNAc) was 0.061. For the same binder, the “glycan array binding signal (z-score)” value [11] was -0.119, the “glycan array binding signal (z-score)” value [12] was 2.32 and the “glycan array binding signal (z-score)” value [13] was -0.165. For the same binder, the “glycan array binding signal (z-score)” value [14] was -0.193, the “glycan array binding signal (z-score)” value [15] was -0.178 and the “glycan array binding signal (z-score)” value [16] was 1.27. The “glycan array binding signal (z-score)” value [17] was -0.189, the “glycan array binding signal (z-score)” value [18] was 3.23 and the “glycan array binding signal (z-score)” value (Gal3S(b1-3)GalNAc) was -0.09. For the same binder, the “glycan array binding signal (z-score)” value [19] was -0.183, the “glycan array binding signal (z-score)” value [20] was -0.191 and the “glycan array binding signal (z-score)” value [21] was 1.69. The “glycan array binding signal (z-score)” value [22] was -0.143, the “glycan array binding signal (z-score)” value [23] was -0.16 and the “glycan array binding signal (z-score)” value (Kdn(a2-3)Gal(b1-4)Glc) was -0.115. The “glycan array binding signal (z-score)” value (Man(a1-2)Man(a1-3)Man) was -0.16, the “glycan array binding signal (z-score)” value [24] was -0.152 and the “glycan array binding signal (z-score)” value (Man(b1-4)GlcNAc) was -0.177. The “glycan array binding signal (z-score)” value [25] was -0.192, the “glycan array binding signal (z-score)” value [26] was 20.9 and the “glycan array binding signal (z-score)” value [27] was 8.36. The “glycan array binding signal (z-score)” value [28] was 0.251, the “glycan array binding signal (z-score)” value [29] was 0.476 and the “glycan array binding signal (z-score)” value [30] was 3.22. The “glycan array binding signal (z-score)” value [31] was -0.117, the “glycan array binding signal (z-score)” value [32] was -0.127 and the “glycan array binding signal (z-score)” value (Neu5Ac(a2-6)GalNAc) was 1.71. For the same binder, the “glycan array binding signal (z-score)” value [33] was 2.98 and the “glycan array binding signal (z-score)” value [34] was -0.227.
